HCMV NEC inh: inhibitors of HCMV UL50-UL53 nuclear egress complex interaction. HTRF UL50-UL53 interaction, normalized percent inhibition. inhibition, % (no concentration beside the values). 190,000 compounds, 0.15% hits. AID 1918969; in the data active = inhibition above about 27%, passing the limit was not always enough
Sa growth inh: blocks Staphylococcus aureus growth | 170,000 compounds, 0.53% hits | S. aureus RN4220 growth, OD600, 20 h, 42 °C; hits give low values | AID 720641 | relative growth, % (concentration not given with the values);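 active = relative growth at most 50% at the other temperature and 20+ points below 30 °C, or under 10% at both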
S aureus helic: S. aureus DNA helicase inhibition | purified S. aureus helicase, fluorescence unwinding assay | inhibition, % (no concentration beside the values) | 120,000 compounds, 0.05% hits; in the data active = inhibition above about 25%, passing the limit was not always enough;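 also: 0% = mean of negative control wells and 100% = mean of positive control wells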
An asterisk follows results filed as active; nt = no result given. The full list was thinned out, with hits kept by preference.

SMILES	HCMV NEC inh	Sa growth inh	S aureus helic
Cc1ccc(C(O)(c2ccc(C)c(C)c2)C2CN3CCC2CC3)cc1C (centres undefined)	nt	22.6*	-4.0
C=C1C[C@@H]2[C@@H](CC[C@@]3(C)C(=O)CC[C@@H]23)[C@@]2(C)C=CC(=O)C=C12	-16.1	nt	nt
COc1ccc(-c2nn(CCC#N)cc2C(=O)O)cc1OC	-8.2	97.8	10.0
CCCCCCCCCCCCCCCCSP(=O)([O-])OCC[N+](C)(C)C	-19.2	nt	nt
CC(=O)N1C(C(=O)O)CSC12CCN(C)CC2 (centres undefined)	nt	93.4	4.0
CC(=O)Nc1ccc(-c2ccccc2)cc1	-7.5	104.2	nt
Cn1cc(Cl)c(C=C(C#N)C#N)n1	17.0	91.6	-36.0
CC(C)NCc1ccc2c(c1)OCO2	-39.3	103.0	3.0
CN(C)C(=S)SSC(=S)N(C)C	-26.5	-0.7*	nt
CCOC(=O)COc1ccc(/C=C2\C(=O)NC(=S)N(c3ccc(OC)cc3)C2=O)cc1OC	-32.3	nt	nt
CN1CCc2cc(O)cc3c2[C@H]1Cc1ccc(O)c(O)c1-3	-38.0	nt	nt
CCCc1nc(C)cc(N2CCNCC2)n1	6.9	nt	nt
Clc1ccc(C(Cn2ccnc2)OCc2c(Cl)cccc2Cl)c(Cl)c1 (centres undefined)	-1.6	nt	nt
COc1ccc(C=C2C(=O)NC(=O)NC2=O)cc1	nt	82.4	1.0
Cc1ccc2c(c1)C1CN(C)CCC1N2C(=O)Cc1cccs1 (centres undefined)	-23.7	132.0	17.0
O=C(c1cc2c(Cl)nc3ccccc3c2s1)N1CCC2(CC1)OCCO2	nt	106.0	16.0
CCCCCCCCCCCCCCCC[N+](C)(C)C	-12.8	-0.5*	nt
CN1C(=O)[C@]23CC4=CC=C[C@H](O)[C@H]4N2C(=O)[C@@]1(CO)SS3	54.9*	nt	nt
CCCCOC(=O)c1cc(-c2ccc(C=C3C(=O)NC(=O)NC3=O)o2)ccc1Cl	-19.8	nt	nt
CN(C)[C@@H]1C(=O)C(C(N)=O)=C(O)[C@@]2(O)C(=O)C3=C(O)c4c(O)ccc(Cl)c4[C@@](C)(O)C3C[C@@H]12 (some centres undefined)	-26.3	nt	nt
COc1cc(C=C2C(=O)NC(=O)NC2=O)ccc1OS(=O)(=O)c1ccccc1	60.2*	nt	nt
CCOc1ccc(C2SCC(=O)Nc3c2c(=O)[nH]n3C(C)C)cc1 (centres undefined)	1.1	104.8	-5.0
Clc1ccc(C(Cn2ccnc2)OCc2csc3c(Cl)cccc23)c(Cl)c1 (centres undefined)	-31.5	0.9*	nt
COc1ccccc1N1CCN(C(=O)C2c3ccccc3C(=O)N3CCC(C)CC23)CC1 (centres undefined)	-10.5	104.5	-26.0
CN(C)[C@@H]1C(=O)C(C(N)=O)=C(O)[C@@]2(O)C(=O)C3=C(O)c4c(O)cccc4[C@@](C)(O)[C@H]3C[C@@H]12	-71.2	-0.1*	nt
SMILES	HCMV NEC inh	Sa growth inh	S aureus helic
OC(c1cccs1)(c1cccs1)C1CN2CCC1CC2 (centres undefined)	15.4	102.7	-16.0
CN1C(=O)C(=Cc2ccco2)C(=O)N(C)C1=O	-9.8	88.6	6.0
Cn1c(=O)c2ncnnc2n(C)c1=O	12.1	5.9*	7.0
CCOC(=O)CSCCOc1ccc(C=C2C(=O)NC(=O)NC2=O)cc1OC	60.1*	nt	nt
N=c1sccn1Cc1ccccc1	-11.1	92.9	-5.0
CC(C)Nc1ccc(Nc2ccccc2)cc1	-35.9	4.5*	19.0
CN1CCc2cc3c(c4c2C1Cc1ccccc1-4)OCO3 (centres undefined)	-9.3	0.1*	24.0
Cc1ccc2c(c1)C1CN(C)CCC1N2Sc1ccc(Cl)cc1 (centres undefined)	1.7	-1.3*	-5.0
CN1C2CCC1CC(=O)C2	-22.7	nt	nt
N#CC[N+]12CCN(CC1)CC2	1.0	100.6	15.0
N#Cc1ccc(N2CCNCC2)nc1	-8.7	111.2	nt

Source: PubChem BioAssay (ICCB-Longwood Screening Facility, Harvard Medical School)
